# HT1080NT lethal: kills 2HG-producing HT-1080-NT fibrosarcoma cells; HT-1080-NT fibrosarcoma viability, CellTiter-Glo ATP luminescence, 48 h; Potency, µM (doses to about 46.1 µM), for the others: top-dose activity, negative = less viability, actives largely listed as cytotoxic; hit rate 1.6% among 360,000; AID 686970;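 further: NT is the 2HG producing partner of a matched IDH1 knockdown line; potency means the concentration at half of the fitted maximal effect; 0% = DMSO-treated cells and -100% = media-only wells without cells; nearly all actives have a fitted effect of over 55% in size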
#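 750 cells/well, RPMI + 5% FBS; 2 h settle, compound pin-transfer, 48 h at 37 degrees C. CellTiter-Glo 10 min RT, luminescence. Normalized to DMSO and media-only wells.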
# ELG1 repair inh: ELG1-dependent DNA repair inhibition. HEK293T ELG1-luciferase reporter, luminescence, 16 h; DNA damage induced by 5-fluorouridine. Potency, µM (series often up to 46.1 µM), for the others: top-dose activity change, negative = inhibition, most hits filed as inhibitors. hit rate 2.3% among 330,000. AID 504467; further: potency means the concentration at half of the fitted maximal effect; nearly all actives have a fitted effect of over 55% in size
#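 HEK293T cells expressing luciferase-tagged ELG1 (2,000/well) received 5-Fluorouridine plus compound or DMSO for 16 hr at 37 °C. Luciferase was read by ONE-Glo luminescence after 30 min at room temperature.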
# DT40 TDP1 no CPT: qHTS for Inhibitors of human tyrosyl-DNA phosphodiesterase 1 (TDP1): qHTS in cells in absence of CPT; hit rate 15% among 420,000; Potency, µM (series often up to 46.2 µM), for inactives: at the top dose activity change, negative = growth inhibition, actives largely listed as inhibitors; AID 686978, 2013; DT40 Tdp1-/- hTDP1 cells, no CPT, ATP luminescence, 48 h; further: potency means the concentration at half of the fitted maximal effect; nearly all actives have a fitted effect of over 55% in size
#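 No-CPT arm: Tdp1-/-;hTDP1 DT40 cells (400/well) plus compounds, incubated ≥48 hr at 37 °C. Readout CellTiter-Glo luminescence.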
# TDP1 cell CPT: growth inhibition of DT40 Tdp1-/-;hTDP1 cells with camptothecin (screen for TDP1 inhibitors); AID 686979; Potency, µM (titrated, usually from 46.2 µM), for inactives: at the highest dose activity change, negative = growth inhibition, most hits filed as inhibitors; chicken DT40 Tdp1-/-;hTDP1 cells + 20 nM CPT, ATP luminescence, 48 h; hit rate 12% among 420,000; further: potency means the concentration at half of the fitted maximal effect; nearly all actives have a fitted effect of over 55% in size
#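 Chicken DT40 Tdp1-/- cells complemented with human TDP1, 400 cells/well, exposed to compounds plus 20 nM camptothecin for at least 48 h at 37 C; viability read as ATP content by CellTiter-Glo luminescence.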
# HT1080 IDH1KD tx: toxicity to HT-1080 IDH1 knockdown cells (counter line). HT-1080 IDH1 knockdown viability, ATP luminescence, 48 h. Potency, µM (titrated, usually from 46.1 µM), without a hit: at the highest dose activity, negative = toxicity, actives largely listed as cytotoxic. hit rate 2% among 360,000;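 further: potency means the concentration at half of the fitted maximal effect; 0% = DMSO wells and -100% = cell-free medium wells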
#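 Cytotoxicity counter-line: IDH1KD HT-1080, 48 h, CellTiter-Glo. Curves classed by r2, magnitude and activity.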
# IL1B secr inh: blocks inflammasome-driven IL-1 beta release. THP-1 LPS/ATP IL-1B secretion, AlphaLISA, 16 h; active compounds read low. activity change, % at 57.5 µM. hit rate 4.7% among 360,000; in the data active means activity change below about -50%; inconclusive means mostly about -30% to -49%
#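 THP-1 cells pretreated 1 hr with compounds (up to 57.5 uM final), then stimulated with LPS (250 ng/mL final) plus ATP (1.25 mM final); secreted IL-1B measured by AlphaLISA after 16 hr, decreased signal indicating inhibition.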
# Starred values were filed as active, the others as inactive; i = inactive; ? = inconclusive; nt = no result shown. Only some compounds are listed: those with a hit (about 19% of all), similar ones and a draw of the others. Unless noted, the call rests on the fitted dose curve; in most records, active means well fitted curve in the direction sought with a large enough effect; inconclusive means small, poorly fitted or top-dose-only effect, or another doubt; inactive means no such curve, though single readings can be large; an effect the other way counts as inactive or inconclusive. Unless noted, on the % scale 0 is the no-effect control and ±100 the full control effect.
SMILES,HT1080NT lethal,ELG1 repair inh,DT40 TDP1 no CPT,TDP1 cell CPT,HT1080 IDH1KD tx,IL1B secr inh
O=C(NCCOc1ccccc1)C1Nc2ccc(C(F)(F)F)cc2C2c3ccccc3CC12 (centres undefined),?,nt,?,?,?,-74*
COc1cccc2c1cc1c(=O)n(CC(=O)N3CCN(c4ccc(Cl)cc4)CC3)nc(C)n12,nt,nt,-12%,-5%,nt,nt
Cc1cccc(-n2ncc3c(NCc4ccccc4)ncnc32)c1,?,?,6.5µM*,4.6µM*,18µM*,23
Cc1cc(Cl)ccc1C(=O)C1CCCN(C(=O)c2ccsc2)C1 (centres undefined),5%,nt,?,?,2%,-11
Cc1onc(-c2c(F)cccc2Cl)c1C(=O)Nc1cccc(S(=O)(=O)N2CCOCC2)c1,-18%,?,-28%,-26%,-1%,8
Cc1ccc(-c2nc(CN3CCN(C(=O)C4CCCO4)CC3)cs2)cc1 (centres undefined),-15%,10%,?,?,-18%,-13
N#C/C(=C\c1cccnc1)c1nc2ccccc2[nH]1,?,?,5.8µM*,?,?,17
CCCCOC(=O)c1ccc(NC(=O)CSC2=Nc3ccccc3C3CC=NN23)cc1 (centres undefined),-20%,0%,?,23µM*,-29%,45
COCC(=O)Nc1ccc(S(=O)(=O)Nc2nccs2)cc1,11%,0%,-6%,4%,4%,2
CC(=O)N1CCc2c(sc3c2c(=O)n(-c2ccc(F)cc2)c(=O)n3Cc2ccc(C#N)cc2)C1,nt,nt,?,0%,nt,nt
O=C(Nc1cccnc1)c1ccc([N+](=O)[O-])cc1Cl,24%,11%,4%,-15%,19%,-16
Cc1ccc2cc(CN(C(=O)c3ccco3)c3ccccc3C)c(=O)[nH]c2c1,-8%,0%,21µM*,?,-7%,-11
CC(C)(C)NC(=O)[C@]1(C)CCC[C@@]2(C)C3CC[C@@]4(C)C[C@]3(CCC21)CC4=O (some centres undefined),4%,5%,-25%,?,1%,27
CCN(CC)S(=O)(=O)c1cc(C(=O)Oc2cccc(-c3cnc4ccccc4n3)c2)ccc1OC,0%,?,21µM*,?,-15%,16
Cc1ccc(C)c(Cn2c(=O)n(CCc3ccccc3)c(=O)c3c(C)c(C)sc32)c1,nt,nt,9%,-10%,nt,nt
CCn1cc(C(=O)Nc2ccc(C(C)C)cc2)c2cc(OC)c(OC)cc2c1=O,nt,nt,16µM*,?,nt,nt
O=c1c2ccccc2ncn1Cc1ccc2c(c1)OCO2,-2%,-8%,-7%,5%,-11%,-8
CCN(C1CCCCC1)S(=O)(=O)CCNC(=O)c1ccccc1,8%,2%,?,-6%,15%,5
COc1cc(OC)c(NC(=O)Cn2cnc3sc(C)c(S(=O)(=O)N4CCN(C)CC4)c3c2=O)cc1Cl,nt,nt,-12%,-14%,nt,nt
CCOC(=O)c1ccc(CN(Cc2ccccc2C)S(=O)(=O)c2ccc(C(C)(C)C)cc2)cc1,nt,nt,18µM*,?,nt,nt
CCCCn1c(N)c(N(Cc2ccccc2OC)C(=O)C(C)C)c(=O)[nH]c1=O,-1%,?,-6%,-4%,0%,i
COc1ccc(N2CCN(C(CNS(=O)(=O)c3ccc4c(c3)OCCO4)c3ccco3)CC2)cc1 (centres undefined),-9%,15µM*,?,13µM*,-14%,-6
CCc1ccccc1N(C)C(=O)c1nn(C)c2c1CSc1ccccc1-2,nt,nt,23µM*,?,nt,nt
CCc1ccc(NC(=O)N2CCN(c3nnc(C)c4c(C)n(-c5ccc(Cl)cc5)nc34)CC2)cc1,nt,nt,23µM*,?,nt,nt

# High-throughput results from PubChem BioAssay.
